From PubChem BioAssay (NCI)
About 79,000 compounds went through this panel and 15% of them were active in at least one assay; those are over-represented in the sample as a whole. The source made the active and inactive calls. Cut-off read from the data, not from the text of the source: active = growth inhibition above about 70%; inactive = the rest.

What was measured:
[1] = NCI Yeast Anticancer Drug Screen. Data for the wt1 strain (AID 149);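 note: 0% = growth of vehicle-treated wt1 cultures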; settings: S. cerevisiae wt1 strain (SPY 50644) growth inhibition, stronger effect = higher value
In short: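 Vehicle-normalised growth inhibition; strain wt1; compound exposure.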

[2] = NCI Yeast Anticancer Drug Screen. Data for the rad50EPP+ strain (AID 151);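 note: 0% = growth of vehicle-treated control cultures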; settings: S. cerevisiae rad50 mutant strain, stronger effect = higher value
In short: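 One strain with a rad50 alteration (rad50EPP+) was compound-treated, its growth then compared to that of vehicle controls.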

[3] = NCI Yeast Anticancer Drug Screen. Data for the mgt1 strain (AID 153); settings: S. cerevisiae mgt1 mutant growth inhibition, stronger effect = higher value
In short: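 After exposure of the mgt1 yeast mutant to compound, growth was measured and reported as inhibition compared with vehicle controls.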

[4] = NCI Yeast Anticancer Drug Screen. Data for the rad50 strain (AID 155);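 note: 0% = growth of vehicle-only cultures of the same strain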; settings: S. cerevisiae rad50 strain growth inhibition, stronger effect = higher value
In short: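 A DNA repair-deficient yeast mutant serves as the test organism; compound-induced growth inhibition is calculated against vehicle-treated cells.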

[5] = NCI Yeast Anticancer Drug Screen. Data for the mec2-1 strain (AID 157); settings: S. cerevisiae mec2-1 strain, stronger effect = higher value
In short: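 Test agents were screened against the mec2-1 yeast strain, with defined DNA repair or cell cycle alteration. Growth was scored as inhibition against vehicle-only controls.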

[6] = NCI Yeast Anticancer Drug Screen. Data for the rad14 strain (AID 159);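 note: 0% = growth of vehicle-treated control cultures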; settings: S. cerevisiae rad14 strain growth inhibition, stronger effect = higher value
In short: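 Vehicle-treated cultures served as the baseline for growth inhibition of a DNA repair-mutant yeast strain exposed to each compound.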

[7] = NCI Yeast Anticancer Drug Screen. Data for the sgs1 mgt1 strain (AID 161);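 note: 0% = growth of cultures given vehicle only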; settings: S. cerevisiae sgs1 mgt1 strain, stronger effect = higher value
In short: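 Mutant yeast exposed to compound; growth scored against vehicle-only wells.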

[8] = NCI Yeast Anticancer Drug Screen. Data for the CLN2oe strain (AID 163);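 note: 0% = growth of vehicle-only control cultures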; settings: S. cerevisiae CLN2oe strain, stronger effect = higher value
In short: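 Here, growth inhibition in a cell-cycle-altered yeast strain after compound exposure was quantified against vehicle control growth.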

[9] = NCI Yeast Anticancer Drug Screen. Data for the cln2 rad14 strain (AID 165);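 note: 0% = growth equal to vehicle treated cultures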; settings: S. cerevisiae cln2 rad14 strain, stronger effect = higher value
In short: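 Growth of compound-exposed yeast (cln2 rad14 genotype) measured and expressed as inhibition relative to vehicle.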

[10] = NCI Yeast Anticancer Drug Screen. Data for the bub3 strain (AID 167); settings: S. cerevisiae bub3 mutant strain, stronger effect = higher value
In short: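 Inhibition values come from growth of compound-treated mutant yeast normalised to vehicle-treated controls.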

[11] = NCI Yeast Anticancer Drug Screen. Data for the wt2 strain (AID 169);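 note: 0% = growth of vehicle-treated yeast cultures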; settings: S. cerevisiae wt2 strain growth inhibition, stronger effect = higher value
In short: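 Genetically defined yeast strains from a DNA-repair/cell-cycle panel were used. Compound-exposed yeast growth was measured, and the inhibition was calculated relative to vehicle treatment.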

[12] = NCI Yeast Anticancer Drug Screen. Data for the mlh1 strain (AID 171);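 note: 0% = growth of vehicle-treated control cultures of the same strain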; settings: S. cerevisiae mlh1 strain growth inhibition, stronger effect = higher value
In short: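 Here the genetically defined yeast mutant is grown with each compound, and the extent to which its growth falls below that of vehicle-exposed cells is reported.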

[13] = NCI Yeast Anticancer Drug Screen. Data for the sgs1 strain (AID 173);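 note: 0% = growth of vehicle-only control cultures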; settings: S. cerevisiae sgs1 mutant, stronger effect = higher value
In short: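 Relative growth inhibition, referenced to vehicle, was determined in a yeast strain with a defined alteration affecting DNA damage repair or cell cycle control after compound exposure.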

[14] = NCI Yeast Anticancer Drug Screen. Data for the mlh1 rad18 strain (AID 175); settings: S. cerevisiae mlh1 rad18 strain growth inhibition, stronger effect = higher value
In short: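 In this whole-cell yeast screen, a strain with altered DNA damage repair is challenged with compound, and its growth is measured against matched vehicle-treated controls.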

[15] = NCI Yeast Anticancer Drug Screen. Data for the rad18 strain (AID 177); settings: S. cerevisiae rad18 mutant growth inhibition, stronger effect = higher value
In short: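 Screen uses a yeast strain with a defined lesion in DNA damage repair; compound effect is read as loss of growth compared to untreated vehicle cultures.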

[16] = at 5.0 µM (retest, dose inferred, filed as 0.5)
[17] = at 50.0 µM (retest, dose inferred, filed as 5.0)

Measured: growth inhibition

Cc1cc(N(CCOS(C)(=O)=O)CCOS(C)(=O)=O)ccc1C=O
inactive: [1]; at 1.2 µM 27% | [1]; at 3.7 µM 28% | [1]; at 11.0 µM 32% | [1]; at 33.0 µM 37% | [1]; at 100.0 µM 31% | [2]; at 1.2 µM 15% | [2]; at 3.7 µM 45% | [2]; at 11.0 µM 34% | [2]; at 33.0 µM 30% | [2]; at 100.0 µM 15% | [3]; at 1.2 µM 14% | [3]; at 3.7 µM 26% | [3]; at 11.0 µM 34% | [3]; at 33.0 µM 41% | [3]; at 100.0 µM 44% | [4]; at 1.2 µM 4% | [4]; at 3.7 µM 16% | [4]; [16] 29% | [4]; at 11.0 µM 26% | [4]; at 33.0 µM 43% | [4]; [17] 57% | [4]; at 50.0 µM 50% | [4]; at 100.0 µM 66% | [5]; at 1.2 µM 6% | [5]; at 3.7 µM 23% | [5]; [16] 24% | [5]; at 11.0 µM 24% | [5]; at 33.0 µM 41% | [5]; [17] 57% | [5]; at 50.0 µM 54.8% | [5]; at 100.0 µM 68% | [6]; at 1.2 µM 20% | [6]; at 3.7 µM 36% | [6]; at 11.0 µM 50% | [6]; at 33.0 µM 64% | [7]; [16] 13% | [7]; [17] 38% | [7]; at 50.0 µM 12.8% | [8]; at 1.2 µM 2% | [8]; at 3.7 µM 9% | [8]; at 11.0 µM 10% | [8]; at 33.0 µM 36% | [8]; at 100.0 µM 34% | [9]; [16] 34% | [9]; [17] 45% | [9]; at 50.0 µM 36.9% | [10]; at 1.2 µM 16% | [10]; at 3.7 µM 17% | [10]; [16] -3% | [10]; at 11.0 µM 4% | [10]; at 33.0 µM 18% | [10]; [17] 13% | [10]; at 50.0 µM 4.7% | [10]; at 100.0 µM 34% | [11]; at 1.2 µM -45% | [11]; at 3.7 µM -46% | [11]; at 11.0 µM -43% | [11]; at 33.0 µM 1% | [11]; at 100.0 µM 33% | [12]; at 1.2 µM 14% | [12]; at 3.7 µM 28% | [12]; at 11.0 µM 24% | [12]; at 33.0 µM 52% | [12]; at 100.0 µM 60% | [13]; at 1.2 µM 19% | [13]; at 3.7 µM 22% | [13]; at 11.0 µM 39% | [13]; at 33.0 µM 51% | [13]; at 100.0 µM 58% | [14]; [16] 56% | [15]; at 1.2 µM 29% | [15]; at 3.7 µM 50%
active: [6]; at 100.0 µM 83% | [14]; [17] 88% | [14]; at 50.0 µM 82.5% | [15]; at 11.0 µM 70% | [15]; at 33.0 µM 86% | [15]; at 100.0 µM 89%

CC[N+]1(C)CCC(O)(/C=C/c2ccc(Cl)c(Cl)c2)C(C(=O)/C=C/c2ccc(Cl)c(Cl)c2)C1 (stereo unspecified)
active: [1]; at 11.0 µM 99% | [1]; at 33.0 µM 99% | [1]; at 100.0 µM 98% | [2]; at 3.7 µM 85% | [2]; at 11.0 µM 99% | [2]; at 33.0 µM 99% | [2]; at 100.0 µM 99% | [3]; at 3.7 µM 72% | [3]; at 11.0 µM 99% | [3]; at 33.0 µM 99% | [3]; at 100.0 µM 99% | [4]; [16] 85% | [4]; at 11.0 µM 99% | [4]; at 33.0 µM 99% | [4]; [17] 98% | [4]; at 50.0 µM 99.5% | [4]; at 100.0 µM 98% | [5]; at 3.7 µM 88% | [5]; [16] 86% | [5]; at 11.0 µM 99% | [5]; at 33.0 µM 99% | [5]; [17] 99% | [5]; at 50.0 µM 99.3% | [5]; at 100.0 µM 99% | [6]; at 11.0 µM 99% | [6]; at 33.0 µM 99% | [6]; at 100.0 µM 99% | [7]; [16] 88% | [7]; [17] 98% | [7]; at 50.0 µM 99.5% | [8]; at 11.0 µM 99% | [8]; at 33.0 µM 98% | [8]; at 100.0 µM 99% | [9]; [17] 99% | [9]; at 50.0 µM 99% | [10]; [16] 90% | [10]; at 11.0 µM 98% | [10]; at 33.0 µM 99% | [10]; [17] 99% | [10]; at 50.0 µM 99.1% | [10]; at 100.0 µM 96% | [11]; at 11.0 µM 99% | [11]; at 33.0 µM 99% | [11]; at 100.0 µM 99% | [12]; at 11.0 µM 99% | [12]; at 33.0 µM 99% | [12]; at 100.0 µM 99% | [13]; at 3.7 µM 71% | [13]; at 11.0 µM 99% | [13]; at 33.0 µM 99% | [13]; at 100.0 µM 98% | [14]; [16] 82% | [14]; [17] 99% | [14]; at 50.0 µM 99.2% | [15]; at 3.7 µM 77% | [15]; at 11.0 µM 99% | [15]; at 33.0 µM 99% | [15]; at 100.0 µM 99%
inactive: [1]; at 1.2 µM -29% | [1]; at 3.7 µM 30% | [2]; at 1.2 µM 12% | [3]; at 1.2 µM 7% | [4]; at 1.2 µM 7% | [4]; at 3.7 µM 52% | [5]; at 1.2 µM 36% | [6]; at 1.2 µM 6% | [6]; at 3.7 µM 39% | [8]; at 1.2 µM -8% | [8]; at 3.7 µM 15% | [9]; [16] 46% | [10]; at 1.2 µM 0% | [10]; at 3.7 µM 20% | [11]; at 1.2 µM -4% | [11]; at 3.7 µM 29% | [12]; at 1.2 µM 6% | [12]; at 3.7 µM 45% | [13]; at 1.2 µM 15% | [15]; at 1.2 µM 29%

CCCCCCCCCCCCCCCCOCC(Cl)COP(=O)(O)OP(=O)(O)OCC1OC(n2cnc3c(N)ncnc32)C(O)C1O (stereo unspecified)
inactive: [1]; at 1.2 µM 21% | [1]; at 3.7 µM 35% | [1]; at 11.0 µM 46% | [1]; at 33.0 µM 54% | [1]; at 100.0 µM 51% | [2]; at 1.2 µM 20% | [2]; at 3.7 µM 24% | [2]; at 11.0 µM 43% | [2]; at 33.0 µM 67% | [3]; at 1.2 µM 15% | [3]; at 3.7 µM 14% | [3]; at 11.0 µM 55% | [3]; at 33.0 µM 68% | [4]; at 1.2 µM 14% | [4]; at 3.7 µM 28% | [4]; [16] 49% | [4]; at 50.0 µM 54.4% | [5]; at 1.2 µM 14% | [5]; at 3.7 µM 6% | [5]; [16] 36% | [5]; at 11.0 µM 19% | [5]; at 33.0 µM 11% | [5]; at 50.0 µM 33.4% | [5]; at 100.0 µM 47% | [6]; at 1.2 µM 10% | [6]; at 3.7 µM 6% | [6]; at 11.0 µM 29% | [6]; at 33.0 µM 35% | [6]; at 100.0 µM 46% | [8]; at 1.2 µM 2% | [8]; at 3.7 µM 2% | [8]; at 11.0 µM -4% | [8]; at 33.0 µM 24% | [8]; at 100.0 µM 31% | [9]; [16] 24% | [9]; at 50.0 µM -30.4% | [10]; at 1.2 µM -12% | [10]; at 3.7 µM -25% | [10]; [16] 10% | [10]; at 11.0 µM -8% | [10]; at 33.0 µM 9% | [10]; at 50.0 µM 28.2% | [10]; at 100.0 µM 39% | [11]; at 1.2 µM -2% | [11]; at 3.7 µM -3% | [11]; at 11.0 µM 11% | [11]; at 33.0 µM 19% | [11]; at 100.0 µM 57%
active: [2]; at 100.0 µM 97% | [3]; at 100.0 µM 85% | [4]; at 11.0 µM 75% | [4]; at 33.0 µM 86% | [4]; [17] 93% | [4]; at 100.0 µM 86% | [5]; [17] 73% | [7]; [16] 74% | [7]; [17] 96% | [7]; at 50.0 µM 88.4% | [9]; [17] 79% | [10]; [17] 73%
